Values joined by “and” are separate entries in the source; they are usually repeats but may differ in a detail not shown here. Equal entries are not always repeated. In all, about 350,000 compounds went through this assay and about 1,900 (0.54%) were called active. The sample holds actives, similar compounds and a random draw of the others, so the mix is not that of the screen.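 The calls were made as follows: active = mean inhibition across replicates at least about 35%, with every replicate also reaching that limit (limit read from the data); inconclusive = only one of the two criteria met; inactive = neither criterion met.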
These compounds were tested against Caspase-6 (Homo sapiens) (UniProt P55212) (assay: human caspase-6 inhibitors, primary screen, biochemical, VEID-R110 fluorescence, single point, set 2 (AID 686996;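 also: 0% = median of neutral control wells and 100% = no fluorescence left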)). Settings: purified caspase-6, Z-VEID-R110 cleavage fluorescence; at 12.5 µM; active compounds read high.
Sequence of Caspase-6 (Homo sapiens) (P55212 24-179 limits assumed): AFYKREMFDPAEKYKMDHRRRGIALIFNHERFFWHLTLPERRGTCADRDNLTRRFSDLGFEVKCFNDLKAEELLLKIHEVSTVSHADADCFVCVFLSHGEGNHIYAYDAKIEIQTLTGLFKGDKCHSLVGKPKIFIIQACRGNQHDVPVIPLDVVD
Sequence of Caspase-6 (Homo sapiens) (P55212 194-293 limits assumed): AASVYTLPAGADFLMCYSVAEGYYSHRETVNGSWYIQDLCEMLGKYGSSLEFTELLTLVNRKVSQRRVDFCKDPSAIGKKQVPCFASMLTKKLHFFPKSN

inhibition, active:
Oc1c(Cl)cc(Cl)c(Cl)c1Cc1c(O)c(Cl)cc(Cl)c1Cl 45.1%
O=C(O)c1cc(S(=O)(=O)Nc2ccc3cn[nH]c3c2)ccc1Br 43.4%
CCN(CC)CCCC(C)n1c2nc(=O)[nH]c(=O)c-2nc2cc(Cl)ccc21 (stereo not drawn) 81.9%

inhibition, inactive:
C[C@@H](O)C#Cc1cnc2c(c1)C(=O)N([C@@H](C)CO)C[C@H](C)[C@@H](CN(C)CC1CCCCC1)O2 2.32%
C[C@@H]1CCCCO[C@@H](CN(C)Cc2ccccc2)[C@H](C)CN([C@H](C)CO)C(=O)c2cc(NS(=O)(=O)c3cccs3)ccc2O1 -0.17%
Cc1cc(N=Nc2ccc3ccccc3c2)ccc1O 2.65%
CCO[C@H]1OC(C(=O)N2CCCCCCC2)=C[C@@H](c2ccc(C(F)(F)F)cc2)[C@@H]1CCCO -1.98% and 3.38%
CCNc1ccc(C(=O)OCC(=O)N2c3ccccc3NC(=O)C2(C)C)cc1[N+](=O)[O-] -5.89%
COc1ccccc1C#Cc1cnc2c(c1)C(=O)N([C@@H](C)CO)C[C@H](C)[C@@H](CN(C)C(=O)CC1CC1)O2 -4.85%
Cc1noc(C)c1S(=O)(=O)N(C)C[C@H]1OCCCC[C@@H](C)Oc2ccc(NC(=O)C3CCCCC3)cc2C(=O)N([C@H](C)CO)C[C@@H]1C -3.38%
CCC(=O)N1[C@H](C(=O)OC)[C@@H](CO)[C@@H]2Cn3c(ccc(-c4cccc(F)c4)c3=O)[C@@H]21 -0.171%
CO[C@H]1CN(C)C(=O)c2ccc(NC(=O)C3CC3)cc2OC[C@@H](C)N(Cc2ccc(F)cc2)C[C@@H]1C 3.32%
N#CC1=C(N)Oc2n[nH]c(CSc3ccccc3)c2C12C(=O)Nc1ccccc12 (stereo not drawn) 7.38%
O=C(COC(=O)Cc1ccc(Cl)cc1Cl)NCc1ccco1 3.33%
Cc1cc(C=O)c(C)n1-c1ccc(NC2CCCCC2)c([N+](=O)[O-])c1 -0.869%
COc1ccc2c3c([nH]c2c1)[C@H](CO)N(Cc1nccs1)CC31CCN(Cc2cccnc2)CC1 1.89%
CC(=O)N1CC2(C1)[C@H](c1ccccc1)[C@@H](CO)N2C(=O)Cc1ccccc1 0.826%
COc1ccc(Cl)cc1N(CC(=O)N1CCCCC1)S(C)(=O)=O 5.56%

Reference: PubChem BioAssay AID686996 (Broad Institute, 2013)
